Test results as given in PMC4336329 (PLoS ONE, 2015).
Screen size: about 310,000 compounds; about 2,200 (0.71%) showed an effect of 50% or more. Effects have a minus sign here. This is one part of a sample in which strong results are shown more often than they occur.

Target: human ether-à-go-go-related gene (hERG) potassium channel (human, UniProt Q12809)
Experiment: primary screen, population patch clamp on CHO cells stably expressing hERG; higher = less effect of the substance

Sequence of human ether-à-go-go-related gene (hERG) potassium channel (Q12809 whole entry, looked up): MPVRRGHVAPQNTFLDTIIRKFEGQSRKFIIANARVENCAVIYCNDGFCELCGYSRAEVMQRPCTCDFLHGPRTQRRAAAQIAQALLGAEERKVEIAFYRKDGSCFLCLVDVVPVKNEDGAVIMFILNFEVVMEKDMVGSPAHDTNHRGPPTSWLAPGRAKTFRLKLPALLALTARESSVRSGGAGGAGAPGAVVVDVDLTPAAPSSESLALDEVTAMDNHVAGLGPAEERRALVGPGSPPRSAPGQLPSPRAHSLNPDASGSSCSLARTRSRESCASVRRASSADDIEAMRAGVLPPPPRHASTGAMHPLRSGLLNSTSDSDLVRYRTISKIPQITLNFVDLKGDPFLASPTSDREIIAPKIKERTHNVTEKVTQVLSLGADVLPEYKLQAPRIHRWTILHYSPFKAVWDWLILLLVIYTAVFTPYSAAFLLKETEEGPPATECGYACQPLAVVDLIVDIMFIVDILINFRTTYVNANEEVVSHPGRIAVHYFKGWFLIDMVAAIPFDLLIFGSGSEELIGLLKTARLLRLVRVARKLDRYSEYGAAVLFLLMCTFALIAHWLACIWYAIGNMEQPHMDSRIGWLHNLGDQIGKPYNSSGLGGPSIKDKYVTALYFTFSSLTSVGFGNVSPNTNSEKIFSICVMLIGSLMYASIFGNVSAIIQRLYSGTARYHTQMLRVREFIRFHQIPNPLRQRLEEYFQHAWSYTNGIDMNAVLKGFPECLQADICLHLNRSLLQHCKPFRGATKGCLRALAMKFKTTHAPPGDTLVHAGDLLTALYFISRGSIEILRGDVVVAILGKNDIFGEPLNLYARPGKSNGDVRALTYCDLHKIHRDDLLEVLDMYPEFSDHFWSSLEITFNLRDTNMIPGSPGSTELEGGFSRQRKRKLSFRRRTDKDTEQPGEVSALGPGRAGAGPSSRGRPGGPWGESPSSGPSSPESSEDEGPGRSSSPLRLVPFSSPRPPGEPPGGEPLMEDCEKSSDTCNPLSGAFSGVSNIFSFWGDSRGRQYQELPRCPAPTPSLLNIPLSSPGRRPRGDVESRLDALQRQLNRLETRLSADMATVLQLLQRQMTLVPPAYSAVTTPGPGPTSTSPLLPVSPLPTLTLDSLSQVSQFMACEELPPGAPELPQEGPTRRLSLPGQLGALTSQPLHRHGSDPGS

Compound	hERG current change (%, negative = inhibition) at 1uM [%]
O=c1cc(CO)oc(CN2CCCC2)c1O	-2.54
Cn1c(CN2CCN(C(=O)c3ccc(F)cc3)CC2)nc2cc([N+](=O)[O-])ccc21	-59.1
Cc1nnc(NC(=O)CSc2ccc(-c3ccc(Cl)cc3)nn2)s1	12.4
CCOC(=O)C1CCN(C(=O)C2CCN(C(=O)c3ccc([N+](=O)[O-])cc3)CC2)CC1	-28.2
COc1ccc(S(=O)(=O)N2N=C(c3cccc(NS(C)(=O)=O)c3)CC2c2ccco2)cc1 (stereo not drawn)	16.4
CC12CC3(C)CC(C)(C1)CC(C(=O)NCC(=O)O)(C2)C3	19.5
O=C(CCc1ccccc1)Nc1ccc2ccccc2n1	-2.39
CC(=O)Nc1ccc(S(=O)(=O)Oc2ccc(N3C(=O)C4CCCCC4C3=O)cc2)cc1 (stereo not drawn)	15.5
CCCCCN(C(=O)CCC(=O)OCc1ccccc1C)c1c(N)n(CCCC)c(=O)[nH]c1=O	7.65
C/C(=N/NC(=O)c1ccc(C)nc1)c1ccc2c(c1)CCCC2	-4.02
O=C(c1ccc(F)cc1)N1CCN(C(=O)c2ccc([N+](=O)[O-])cc2)CC1	-13.7
CCN=C(NCC)SC1CC(=O)N(c2ccc(OCC)cc2)C1=O (stereo not drawn)	7.6
CCN(CC)CCNC(=O)c1cc(-c2ccco2)nc2ccccc12.Cl	-55
CCCCCn1c(=NC(=O)c2ccco2)c(C(=O)OCC)cc2c(=O)n3ccccc3nc21	-30.9
O=C(CN1CCCCCC1)Nc1ccc([N+](=O)[O-])cc1Br	10.1
CCOC(=O)c1[nH]c2ccc(OC)cc2c1NC(=O)CCN1CCCC(C)C1 (stereo not drawn)	-3.69
O=C(CNS(=O)(=O)c1cccc(C(F)(F)F)c1)Nc1ccccc1F	-2.49
COC(=O)C1CCN(C(=O)Cc2ccc(C)cc2)CC1	10.2
CC(=O)Nc1ccc(C(=O)NC2CCCC2)cc1	6.35
CC(=O)Nc1ccc(CN2CCC(CO)(CCOc3ccccc3)CC2)cc1	-43.8
O=C(CN1CCCC1)NN=C(c1ccccc1)c1ccccc1	-49
C=CCn1c(SCC(=O)N2CCN(c3ccc(F)cc3)CC2)nnc1-c1cccs1	-52.4
Br.O=C(CN1C2=NCCN2c2ccccc21)c1ccc(Br)s1	-0.685
Cc1ccc(-n2c(N)c(C#N)c(-c3ccc(Cl)cc3)c(C#N)c2=O)cc1	10.8

Compound	hERG current change (%, negative = inhibition) at 1uM [%]
CCOc1cc(/C=N/NC(=O)c2cccnc2)ccc1O	7.47
COc1ccc(N/C(N)=N/c2nc(C)cc(C)n2)c(OC)c1	-2.86
CCOc1ccc(Nc2ncnc3c2cnn3Cc2ccccc2)cc1	8.72
CNc1cccc2c1C(=O)c1ccccc1C2=O	5.62
COC(=O)CSc1nnc(CSc2nc(C)cc(C)n2)n1Cc1ccco1	11.5
Cc1ccc(S(=O)(=O)c2cc3c(=O)n4ccccc4nc3n(Cc3ccco3)c2=N)cc1C	-6.2
Cc1cc(O)c(C(C)C)cc1NC(=O)Cn1nc(C)c2ccccc2c1=O	-6.85
O=C(CN1CCN(C(=O)c2cccc(-n3cnnn3)c2)CC1)Nc1ccccc1Cl	-92.9
NC(=O)c1nsc(C(=O)N(c2ccc(Cl)cc2)C(C(=O)NCC2CCCO2)c2cccs2)c1N (stereo not drawn)	10.7
COc1ccc(C[C@H]2c3cc(O)c(OC)cc3CC[N+]2(C)[O-])cc1O (stereo partly drawn)	16.9
CC(=O)Nc1ccc(S(=O)(=O)N2CCN(c3nc(C)cc(C)n3)CC2)cc1	14.9
CC(=O)c1ccc(OCC(O)CN2CCN(c3ccc(F)cc3)CC2)cc1.Cl (stereo not drawn)	-64.9
Br.O=C(CN1CCCCC1)c1ccc(OC(F)F)cc1	-63.4
CCOC(=O)C1(CCOC)CCN(Cc2ccc(C(=O)OC)cc2)CC1	0.201
CN(Cc1ccccc1)S(=O)(=O)c1cc2c3c(c1)CCN3C(=O)CC2	6.98
CC1(C)CC(=O)C(C(c2cccnc2)C2C(=O)CC(C)(C)CC2=O)C(=O)C1	2.02
COc1ccc(N2CCN(C(=O)CSc3ccc([N+](=O)[O-])cc3)CC2)cc1	-85.1
COc1ccc(-n2c(SCC(=O)NCc3cccs3)nnc2-c2ccoc2C)cc1	-55.9
COc1ccccc1CCC(=O)Nc1nc2ccccc2[nH]1	18.7
COc1cc(OC)c(CN2CCC(CO)(CCOc3ccccc3)CC2)c(OC)c1	-87.7
Cn1c(CN2CCCC2)nc2cc(NS(=O)(=O)c3ccc(Cl)cc3)ccc21	-31
Cc1ccc(-n2ncc3c2CC(C)(C)CC3NC(=O)c2ccc[n+]([O-])c2)cc1 (stereo not drawn)	7.22
Cc1c(C(=O)Nc2ccc(S(=O)(=O)N(C)C3CCN(C)CC3)cc2)oc2ccccc12	3.99
Cc1cn(COC/C=C/c2ccccc2)c(=O)[nH]c1=O	7.16
